Here are results for 40 compounds from PubChem BioAssay (NCATS).

Results filed as inconclusive are left out. Activity calls are given as the source filed them. The call rests on the fitted dose curve; in most records, active means well fitted curve in the direction sought with a large enough effect; inconclusive means small, poorly fitted or top-dose-only effect, or another doubt; inactive means no such curve, though single readings can be large or run the other way.
On the % scale 0 is the no-effect control and ±100 the full control effect; potency means the concentration at half of the fitted maximal effect.

This assay is described as follows: qHTS for Inhibitors of the vitamin D receptor (VDR): Hit Validation using a Texas Red Assay (AID 602201). The settings on record: VDR coregulator binding, Texas Red fluorescence polarization, agonist-bound VDR ligand-binding domain; series mostly up to 57.1 µM; activity, negative = inhibition: at the top concentration. The gist of the method: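 After a 2-hour room-temperature incubation, polarization of Texas-Red emission was read (Ex 595 nm/Em 615 nm). Final mix contained 7 nM Texas Red, 1.5 uM VDR-LBD and LG19078.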
(qHTS replaces the single test concentration by a dilution series.)
For the compound `COc1cccc(C(=O)Oc2ccccc2/C=C\C(=O)c2cc3ccccc3o2)c1`, the Potency was 3.16 µM (active). For the compound `O=C(CCS(=O)(=O)c1nc(-c2cccs2)cc(C(F)(F)F)n1)Nc1cc(Br)ccc1O`, the Potency is 5.62 µM (active). On the same count and under the same terms, the value for `Cc1sc(C(C2C(=O)CC(C)(C)CC2=O)C2C(=O)CC(C)(C)CC2=O)cc1[N+](=O)[O-]` was 7.94 µM (active). Take `CCOc1cc(/C=C2/C(=O)ON=C2C)cc(Br)c1O`: the “activity, negative = inhibition” value is 11.8% (inactive).

On to `CCN(CC)S(=O)(=O)c1ccc(O)c(NS(=O)(=O)c2ccccc2F)c1`, for which the “activity, negative = inhibition” value is -16.8% (inactive). Regarding `COC(=O)/C=c1/sc2nc3ccccc3n2c1=O`, the Potency was 8.91 µM (active). The same measure, in the same setting: the value for `O=C(/C=C/c1ccccc1F)c1cccc([N+](=O)[O-])c1` was 3.16 µM (active). On the same count and under the same terms, the value for `O=[N+]([O-])c1ccc(C2=Nn3c(Cn4nnc5ccccc54)nnc3SC2)cc1` was 25.1 µM (active). Take `COc1ccc(OC)c2c1C(=O)C(Cl)=C(Cl)C2=O`: the Potency is 7.08 µM (active). As to `COc1ccc(C)cc1N1C(=N)/C(=C2/Nc3ccccc3S2)C(c2ccccc2)C1=O` (stereo not given), the Potency was 10 µM (active). Take `O=S(=O)(/N=C(\Sc1ccc(Cl)cc1)c1ccccc1)c1ccccc1`: the Potency was 35.5 µM (active). On the same count and under the same terms, with `CC(C)CN1C(=O)/C(=C(/C#N)C(=O)NC2CCCCC2)c2ccccc21` the figure was 3.55 µM (active); with `CCOC(=O)c1c(C2COc3ccccc3O2)csc1NC(=O)c1ccco1` (stereo not given), 3.55 µM (active). Turning to `Nc1cc(S(=O)(=O)Nc2ccccc2Cl)ccc1N1CCCCC1`, the Potency is 5.62 µM (active).

On to `COCCN(CC(=O)NC1CCCCC1)C(=O)/C=C/C(=O)c1ccc(OC)cc1O`, for which the “activity, negative = inhibition” value was -21% (inactive). On the same count and under the same terms, with `CCN1C(=O)/C(=C\C(=O)c2cccs2)c2cc(Br)ccc21` the figure was -13.2% (inactive). Turning to `CC(C)(C)c1nnc(NS(=O)(=O)c2ccc([N+](=O)[O-])cc2)s1`, the Potency was 25.1 µM (active). In the case of `Cc1ccc(S(=O)(=O)Oc2ccc(/C=C3\C(=N)N4N=C(S(C)(=O)=O)SC4=NC3=O)cc2)cc1`, the “activity, negative = inhibition” value is 47.3% (inactive).

On to `O=C1/C(=C/c2cccc([N+](=O)[O-])c2)CCc2ccccc21`, for which the Potency was 31.6 µM (active). The same measure, in the same setting: the value for `CCOc1ccc(/C=C/C(=O)c2c(O)cc(C)oc2=O)cc1` was 25.1 µM (active). With `COc1ccc(/C=C2/C(=O)N(c3ccccc3)N=C2C)cc1Br`, the “activity, negative = inhibition” value was -7.66% (inactive). On the same count and under the same terms, with `O=c1[nH]c(/C=C/c2ccc(Cl)cc2Cl)c([N+](=O)[O-])c(=O)[nH]1` the figure was 28.6% (inactive). Regarding `O=C(O)CSc1cc(NS(=O)(=O)c2cccc([N+](=O)[O-])c2)c2ccccc2c1O`, the Potency was 2.82 µM (active).

As to `c1ccc(CCc2nn3c(Cn4cnc5ccccc54)nnc3s2)cc1`, the Potency is 28.2 µM (active). Still for that read-out and setting: the value for `O=[N+]([O-])c1c(NCCCO)cc(Sc2ccc(Cl)cc2)c2nonc12` was 15.8 µM (active). Take `Nc1ncnc2c1ncn2[C@@H]1O[C@H](CNCc2ccc(-c3cc(C(F)(F)F)ccc3Cl)o2)[C@@H](O)[C@H]1O`: the “activity, negative = inhibition” value is -16.2% (inactive).

On to `CCSc1nnc(NC(=O)c2nc(S(=O)(=O)Cc3ccc(F)cc3)ncc2Cl)s1`, for which the Potency was 3.16 µM (active). Still for that read-out and setting: the value for `Cc1oc2c(c1C(=O)c1ccc(Cl)cc1)C(=O)C(=O)c1ccccc1-2` was 3.98 µM (active). Regarding `COc1cc(/C=C/C(=O)c2ccc(F)cc2)cc(OC)c1OC`, the “activity, negative = inhibition” value is -16.5% (inactive). Still for that read-out and setting: with `O=c1[nH]c(/C=C\c2cccc(Cl)c2)nc(O)c1[N+](=O)[O-]` the figure was -5.64% (inactive). As to `CCc1oc2ccccc2c1C(=O)CCN1CCCCC1`, the Potency was 3.55 µM (active). Same read-out and setting: with `CCOc1ccc(Cl)cc1/C=C1/C(=O)ON=C1C` the figure was 7.94 µM (active). For `Cc1ccc(NN2C(=O)C=C(c3ccccc3)C2=O)cc1`, the “activity, negative = inhibition” value is -16.9% (inactive). Regarding `COc1ccc(C(=O)c2coc3c2C(=O)C(=O)c2ccccc2-3)cc1`, the Potency is 5.62 µM (active). For `CCOC(=O)/C(C#N)=C1/C(=O)N(Cc2ccccc2)c2ccccc21`, the “activity, negative = inhibition” value was -16.8% (inactive). The same measure, in the same setting: the value for `O=c1[nH]c(/C=C/c2ccccc2)c([N+](=O)[O-])c(=O)[nH]1` was -6.41% (inactive). Regarding `Cc1ccc(S(=O)(=O)CCC(=O)c2cccc([N+](=O)[O-])c2)cc1`, the Potency was 3.55 µM (active). Turning to `NC(=O)COc1ccc(C(=O)/C=C2/C(=O)Nc3ccccc32)cc1`, the “activity, negative = inhibition” value was -0.867% (inactive). With `O=C(CCCSc1ccc(Cl)cc1)Nc1cc(S(=O)(=O)N2CCOCC2)ccc1O`, the Potency was 7.94 µM (active). Take `O=C(NC1CCCCCC1)C(=S)N1CCOCC1`: the “activity, negative = inhibition” value is -7.89% (inactive).
